# Data as given in the supplement of paper PMC9694430.
# What was measured:
# Test in all cases: thermal shift delta Tm vs DMSO control; higher = stronger stabilization (binding)
# Conditions in all cases: 12.5 µM; protein concentration 2 µM
# LOC_OS04G57630-cb004 = system: LOC_OS04G57630-cb004
# Method in brief: (§1)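 Compounds dissolved in DMSO were added to purified rice kinase domain constructs, which had been expressed in E. coli, for differential scanning fluorimetry. Each well held 19.5 μl of 2 μM kinase in 100 mM potassium phosphate pH 7.5, 150 mM NaCl, 10% glycerol and 5 × SYPRO Orange. Fluorescence was followed from 25°C to 95°C at a rate of 0.05°C/s. Shifts in Boltzmann-fitted melting temperature are triplicate means relative to DMSO-only protein.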
# LOC_OS05G07850-cb002 = system: LOC_OS05G07850-cb002
# Method in brief: as §1
# LOC_OS05G16824-cb004 = system: LOC_OS05G16824-cb004
# Method in brief: as §1
# LOC_OS05G28520-cb001 = system: LOC_OS05G28520-cb001
# Method in brief: as §1
# LOC_OS05G30820-cb001 = system: LOC_OS05G30820-cb001
# Method in brief: as §1
# LOC_OS05G43570-cb004 = system: LOC_OS05G43570-cb004
# Method in brief: as §1
# LOC_OS06G16330-cb003 = system: LOC_OS06G16330-cb003
# Method in brief: as §1
# LOC_OS06G22820-cb001 = system: T1, LOC_OS06G22820-cb001
# T1 sequence (whole entry): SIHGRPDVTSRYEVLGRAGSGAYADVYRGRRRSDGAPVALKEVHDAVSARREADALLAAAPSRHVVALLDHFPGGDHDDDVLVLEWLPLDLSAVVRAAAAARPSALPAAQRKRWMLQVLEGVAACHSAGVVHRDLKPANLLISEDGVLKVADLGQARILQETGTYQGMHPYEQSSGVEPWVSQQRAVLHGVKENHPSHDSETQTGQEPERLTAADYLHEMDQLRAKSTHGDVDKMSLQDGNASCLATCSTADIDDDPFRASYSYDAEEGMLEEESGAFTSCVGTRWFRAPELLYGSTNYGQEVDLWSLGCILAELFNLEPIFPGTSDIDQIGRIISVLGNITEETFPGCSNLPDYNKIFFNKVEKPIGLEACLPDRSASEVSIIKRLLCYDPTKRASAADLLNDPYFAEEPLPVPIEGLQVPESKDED
# Method in brief: as §1
# LOC_OS07G06570-cb004 = system: LOC_OS07G06570-cb004
# Method in brief: as §1
# LOC_OS07G07230-cb001 = system: LOC_OS07G07230-cb001
# Method in brief: as §1
# Chain of LOC_OS06G16330-cb003 (as listed by the source): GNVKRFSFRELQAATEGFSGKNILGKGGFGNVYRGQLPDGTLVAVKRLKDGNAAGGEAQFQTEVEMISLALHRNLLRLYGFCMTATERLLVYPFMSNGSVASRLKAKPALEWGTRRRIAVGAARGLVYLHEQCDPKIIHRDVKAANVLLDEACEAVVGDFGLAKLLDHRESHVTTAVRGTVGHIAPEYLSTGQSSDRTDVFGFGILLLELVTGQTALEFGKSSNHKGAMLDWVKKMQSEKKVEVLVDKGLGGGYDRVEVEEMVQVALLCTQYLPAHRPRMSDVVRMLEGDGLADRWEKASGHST
SMILES,thermal shift delta Tm (LOC_OS04G57630-cb004) [°C],thermal shift delta Tm (LOC_OS05G07850-cb002) [°C],thermal shift delta Tm (LOC_OS05G16824-cb004) [°C],thermal shift delta Tm (LOC_OS05G28520-cb001) [°C],thermal shift delta Tm (LOC_OS05G30820-cb001) [°C],thermal shift delta Tm (LOC_OS05G43570-cb004) [°C],thermal shift delta Tm (LOC_OS06G16330-cb003) [°C],thermal shift delta Tm (LOC_OS06G22820-cb001) [°C],thermal shift delta Tm (LOC_OS07G06570-cb004) [°C],thermal shift delta Tm (LOC_OS07G07230-cb001) [°C]
COc1cc2ncnc(Oc3cccc(NC(=O)Nc4cc(C(C)(C)C(F)(F)F)on4)c3)c2cc1OC,0.6,2.95,-2.76,0.72,0.54,0.45,0.19,0.58,1.77,0.79
N#CC[C@H](C1CCCC1)n1cc(-c2ncnc3[nH]ccc23)cn1,0.1,6.97,1.27,0.17,0.76,1.05,3.75,0.57,1.16,-0.53
COc1cc2/c(=N/c3ccc(Br)cc3F)nc[nH]c2cc1OCC1CCN(C)CC1 [Vandetanib (ZD6474)],2.9,9.77,2.5,0.62,0.52,-0.25,9.59,1.8,4.17,0.94
CN1CCN(C2CCN(C(=O)Nc3cc(Oc4ccc(NC(=O)C5(C(=O)Nc6ccc(F)cc6)CC5)c(F)c4)ccn3)CC2)CC1 [Golvatinib (E7050)],0.73,5.87,-0.83,6.78,0.39,0.58,2.41,0.51,1.02,0.08
Cc1ccc(-n2nc(C(C)(C)C)cc2NC(=O)Nc2ccc(OCCN3CCOCC3)c3ccccc23)cc1 [Doramapimod (BIRB 796)],1.36,1.84,-1.73,0.26,0.82,0.41,0.15,0.9,0.71,0.5
Oc1ccc(-c2nc(-c3ccc(F)cc3)c(-c3ccncc3)[nH]2)cc1,0.57,1.26,–,1.33,0.88,1.13,0.09,0.97,1.08,0.48
CN(C)C/C=C/C(=O)Nc1cc2c(Nc3ccc(F)c(Cl)c3)ncnc2cc1O[C@H]1CCOC1 [Afatinib (BIBW2992)],-0.38,7.09,0.09,0.25,0.35,0.5,1,0.48,0.78,0.57
Cc1ncc(CO)c(CO)c1O [Pyridoxine],-0.04,0.43,–,-0.11,0.06,0.36,-0.45,0.67,1.06,0.72
CCCCCCCCCCCCCCCCOP(=O)([O-])OCC[N+](C)(C)C [Miltefosine],-0.37,-1.01,-3.83,-3.02,-0.84,-1.92,-5.12,-0.23,-2.61,-2.12
CCC[C@H](NC(=O)/C(C#N)=C/c1cccc(Br)n1)c1ccccc1 [Degrasyn (WP1130)],-2.22,-0.67,–,-0.84,0.52,-0.8,-2.97,0.49,-0.53,0.24
CC(C)(C)c1ccc(S(=O)(=O)/C=C/C#N)cc1,0.92,0.97,–,-0.58,-0.04,0.04,0.83,-0.39,0.39,-0.18
"C[C@H](Nc1ncnc2nc[nH]c12)c1cc2cccc(Cl)c2c(=O)n1-c1ccccc1 [Duvelisib (IPI-145, INK1197)]",-0.24,0.17,0.84,0.82,0.45,0.49,0.28,0.69,0.07,12.2
Cc1cc(N2CCOCC2)cc2[nH]c(-c3c(NC[C@@H](O)c4cccc(Cl)c4)cc[nH]c3=O)nc12,-0.02,9.39,5.37,1.06,0.82,0.65,4.87,0.56,-0.16,0.74
CC#CC(=O)Nc1ccc2ncnc(Nc3cccc(Br)c3)c2c1,1.19,9.9,-2.35,0.85,0.66,0.95,3.13,0.56,1.04,0.05
C=CC(=O)N[C@H]1CCOC[C@H]1Nc1ncc2cc(-c3c(Cl)c(OC)cc(OC)c3Cl)ccc2n1,0.02,0.63,–,0.07,0,-0.08,-0.57,0.4,0.52,0.76
COc1ccc(-c2ccc3ncc4c(c3c2)n(-c2ccc(N3CCNCC3)c(C(F)(F)F)c2)c(=O)n4C)cn1,0.96,10.2,2.52,0.28,0.54,0.36,4.63,0.38,0.59,0.06
Cc1cc2c(F)c(Oc3ncnn4cc(OC[C@@H](C)OC(=O)[C@H](C)N)c(C)c34)ccc2[nH]1,0.17,2.83,1.32,0.65,0.41,0.24,0.16,0.5,0.52,0.42
O=C(Nc1c[nH]nc1-c1nc2ccc(CN3CCOCC3)cc2[nH]1)NC1CC1,3.7,14.2,14.9,0.46,4.77,1.2,10.7,0.86,0.71,0.15
CNC(=O)c1nn(C)c2c1C(C)(C)Cc1cnc(Nc3ccc(N4CCN(C)CC4)cc3)nc1-2,3.76,6.76,7.67,4.23,0.45,0.22,4.37,0.43,0.26,0.04
Cc1ccccc1-n1c(Cn2nc(-c3cccc(O)c3)c3c(N)ncnc32)nc2cccc(C)c2c1=O,–,0.71,-1.12,0.91,0.79,0.31,–,–,–,1

SMILES,thermal shift delta Tm (LOC_OS04G57630-cb004) [°C],thermal shift delta Tm (LOC_OS05G07850-cb002) [°C],thermal shift delta Tm (LOC_OS05G16824-cb004) [°C],thermal shift delta Tm (LOC_OS05G28520-cb001) [°C],thermal shift delta Tm (LOC_OS05G30820-cb001) [°C],thermal shift delta Tm (LOC_OS05G43570-cb004) [°C],thermal shift delta Tm (LOC_OS06G16330-cb003) [°C],thermal shift delta Tm (LOC_OS06G22820-cb001) [°C],thermal shift delta Tm (LOC_OS07G06570-cb004) [°C],thermal shift delta Tm (LOC_OS07G07230-cb001) [°C]
CN(C)S(=O)(=O)c1ccc2c(c1)/C(=C/c1cc3c([nH]1)CCCC3)C(=O)N2,1.35,7.38,-3.8,1.28,1.28,0.71,–,1.01,1.01,0.86
Cc1cc2c(F)c(Oc3ncnn4cc(OC[C@@H](C)O)c(C)c34)ccc2[nH]1,0.32,2.97,-0.74,0.85,0.47,-0.02,0.19,0.53,0.51,0.51
C[C@H]1[C@H](C)CC[C@]2(C(=O)O)CC[C@]3(C)C(=CC[C@@H]4[C@@]5(C)C[C@@H](O)[C@H](O)[C@@](C)(CO)[C@@H]5CC[C@]43C)[C@H]12 [Asiatic Acid],0.45,0.11,-3.69,0.47,0.73,1.08,-0.23,0.71,0.82,0.24
Cc1cc(O)c2c(c1)C(=O)c1cccc(O)c1C2=O [Chrysophanic Acid],-0.6,1.45,–,0.74,0.15,-0.12,-0.34,-0.85,1.81,-0.41
COc1cc2nccc(Oc3ccc(NC(=O)C4(C(=O)Nc5ccc(F)cc5)CC4)cc3)c2cc1OC,2.62,12.8,3.14,7.75,0.54,0.51,5.17,1.2,0.82,0.35
"Cc1[nH]c(/C=C2\C(=O)Nc3ccccc32)c(C)c1CCC(=O)O [Orantinib (TSU-68, SU6668)]",0.84,9.92,0,0.62,1.03,0.68,–,0.6,1.28,0.28
O=C(O)c1cc(O)c2c(c1)[C@@H]([C@H]1c3cc(C(=O)O)cc(O)c3C(=O)c3c(O[C@@H]4O[C@H](CO)[C@@H](O)[C@H](O)[C@H]4O)cccc31)c1cccc(O[C@@H]3O[C@H](CO)[C@@H](O)[C@H](O)[C@H]3O)c1C2=O [Sennoside B],-0.43,-1.7,–,2.58,0.73,1.55,-0.98,1.61,4.56,-0.03
Cn1cc(C2=C(c3ccc(Cl)cc3Cl)C(=O)NC2=O)c2ccccc21,0.28,2.36,0.19,2.17,0.49,0.84,–,1.02,2.2,0.68
CCCCCCCCCCCCCCCCn1cc[n+](Cc2ccccc2)c1C,-3.77,0.19,–,-2.62,-1.41,-3.26,-4.53,-0.65,-1.18,-0.82
Cn1cnc2c(F)c(Nc3ccc(Br)cc3Cl)c(C(=O)NOCCO)cc21 [Selumetinib (AZD6244)],-0.08,-0.01,-2,0.43,0.51,0.42,0.02,0.61,0.8,0.42
CC(C)NC(=O)COc1cccc(-c2nc(Nc3ccc4[nH]ncc4c3)c3ccccc3n2)c1,0.57,1.61,-3.52,0.71,0.73,0.42,0.58,0.84,0.26,-0.31
CCNC(=O)C#Cc1ccc2c(C(=Nc3ccc(CN(C)C)cc3)c3ccccc3)c(O)[nH]c2c1,2.92,5.17,8.59,0.18,0.42,0.36,1.85,0.09,0.62,-0.34
Cc1csc(-c2nnc(Nc3ccc(Oc4ncccc4-c4ccnc(N)n4)cc3)c3ccccc23)c1,0.49,6.74,1.04,0.38,0.85,0.03,3.12,0.66,0.09,0.17
CCCCNc1ncc(C(=O)NCc2ccc(-n3ccnc3)cc2)c(NC2CCC(O)CC2)n1 (centres undefined),3.08,11,8.45,0.43,1,0.57,11.2,0.49,1.44,0.57
C[C@H](Nc1ncnc2[nH]cnc12)c1cc2ccc(F)cc2nc1-c1ccccn1,0.18,0.48,0.99,0.62,0.48,0.58,0.43,0.53,0.76,0.2
CC(C)(C)Cn1c(N)nc2ccc(-c3[nH]c(C(C)(C)C)nc3-c3ccc(F)cc3)nc21,-1.17,1.45,-0.61,0.04,0.34,0.33,0.24,0.34,0.31,0.21
Cc1[nH]c(/C=C2\C(=O)Nc3ccc(S(=O)(=O)N(C)c4cccc(Cl)c4)cc32)c(C)c1C(=O)N1CCN(C)CC1,0.72,9.11,–,0.18,0.55,-0.03,-6.47,1,0.23,0.81
Nc1ccc(-c2ccc3ncc4ccc(=O)n(-c5cccc(C(F)(F)F)c5)c4c3c2)cn1 [Torin 2],0.09,9.25,2.46,0.76,0.48,0.35,2.11,0.56,1.44,0.3
COc1ccc2[nH]cc(/C=C3\C(=O)Nc4ccc(NC(=O)CCN5CCCCC5)cc43)c2c1,0.69,8.06,4.33,0.72,0.68,0.6,2.98,0.74,1.1,0.33
